From the supplement of paper PMC10720658
± gives the standard deviation of the averaged measurements.

tested on: AEK1 (Tb927.3.2440); test: percent reduction in TR-FRET probe signal relative to DMSO control; higher = stronger displacement of ATP-site probe (binding); settings: 1 µM; incubation time 1 h

| Compound | percent reduction in TR-FRET probe signal [%] |
| --- | --- |
| OCCn1cc(-c2ccc3c(c2)CC/C3=N\O)c(-c2ccncc2)n1 | -6.91 ± 7.5 |
| Cc1ccccc1-n1c(Cn2nc(-c3cccc(O)c3)c3c(N)ncnc32)nc2cccc(C)c2c1=O | 1.94 ± 11 |
| COc1ccc(COc2cc3oc(=O)c4cc(C(C)O)ccc4c3cc2OC)cc1 (stereo not drawn) [Palomid 529 (P529)] | -5.44 ± 9.3 |
| CN1CCN(CCOc2cc(OC3CCOCC3)c3c(Nc4c(Cl)ccc5c4OCO5)ncnc3c2)CC1 [Saracatinib (AZD0530)] | 11.4 ± 13 |
| CC(C)(C)c1nc(-c2cccc(NS(=O)(=O)c3c(F)cccc3F)c2F)c(-c2ccnc(N)n2)s1 | 6.2 ± 7.3 |
| COc1cc(Nc2ncc(F)c(Nc3ccc4c(n3)N(COP(=O)(O)O)C(=O)C(C)(C)O4)n2)cc(OC)c1OC [Fostamatinib (R788)] | 31.3 ± 1.3 |
| COc1cc2ncnc(Nc3ccc(F)c(Cl)c3)c2cc1OCCCN1CCOCC1 [Gefitinib (ZD1839)] | 5.46 ± 21 |
| Cc1ccc(NC(=O)c2cccc(C(C)(C)C#N)c2)cc1Nc1ccc2ncn(C)c(=O)c2c1 | -9.01 ± 3.1 |
| NC(=O)c1cccc(-c2cc(Nc3ccc(OC(F)(F)F)cc3)ncn2)c1 | -4.38 ± 9.6 |
| CN1CCN(C2CCN(C(=O)Nc3cc(Oc4ccc(NC(=O)C5(C(=O)Nc6ccc(F)cc6)CC5)c(F)c4)ccn3)CC2)CC1 [Golvatinib (E7050)] | 0.527 ± 8 |
| O=C1NC(=O)/C(=C/c2cccc(C(F)(F)F)c2)S1 | -3.02 ± 1.9 |
| CC(C)(C)c1cc(NC(=O)Nc2ccc(-c3cn4c(n3)sc3cc(OCCN5CCOCC5)ccc34)cc2)no1 [Quizartinib (AC220)] | 9.26 ± 2.9 |
| O=[N+]([O-])c1cnc(Sc2nnc(O)n2-c2ccc3c(c2)OCCO3)s1 | 0.0867 ± 3.4 |
| CN(C[C@@H]1COCCO1)S(=O)(=O)Nc1ccc2ccc3ncc(-c4cnn(C)c4)cc3c(=O)c2c1 | 7.88 ± 10 |
| C#Cc1cccc(Nc2ncnc3cc(OCCOC)c(OCCO)cc23)c1.Cl | -0.453 ± 12 |
| COc1ccc(-c2ccc3c(N4CCOC[C@@H]4C)nc(N4CCOC[C@@H]4C)nc3n2)cc1CO | -7.43 ± 5.2 |
| FC(F)c1nc2ccccc2n1-c1nc(N2CCOCC2)nc(N2CCOCC2)n1 | -1.21 ± 9.1 |
| Nc1nc(Nc2ccc(S(N)(=O)=O)cc2)nn1C(=O)c1c(F)cccc1F | 27.8 ± 16 |
| COc1cc2ncnc(Nc3ccc(F)c(Cl)c3)c2cc1NC(=O)/C=C/CN1CCCCC1 | -9.62 ± 5 |
| Cc1ccc(-c2nn(C(C)(C)C)c3ncnc(N)c23)cc1 | -1.9 ± 8.7 |
| CCCS(=O)(=O)Nc1ccc(F)c(C(=O)c2c[nH]c3ncc(Cl)cc23)c1F | -8.04 ± 4.3 |
| COc1ccc2c(c1)c(C1=C(c3c[nH]c4ccccc34)C(=O)NC1=O)cn2CCCN(C)C | 4.65 ± 14 |
| Cl.Cl.Clc1ccc(Nc2nnc(Cc3ccncc3)c3ccccc23)cc1 [Vatalanib (PTK787) 2HCl] | 4.61 ± 8.7 |
